Measurements: PubChem BioAssay (NCI)
Where “and” joins values, the source holds several entries; their conditions need not be identical. Equal values may be shown once. Compounds without any hit were thinned out: in the full panel of roughly 83,000, 20% have a hit.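 In brief: 96-well plates, 48 h treatment, single concentration, percent growth endpoint.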 Calls of active or inactive are those of the source. Rule for the calls: active = growth percent below 10; inactive = the rest.

Columns and labels:
Experiment in all cases: NCI-60 one-dose screen, 48 h (100 = growth as untreated, 0 = no growth, -100 = all killed)
HCT-15 colon = settings: 10 µM unless noted
HT29 colon = settings: 10 µM unless noted
SNB-75 CNS = settings: 10 µM unless noted
SNB-19 CNS = settings: 10 µM unless noted
U251 CNS = settings: 10 µM unless noted
PC-3 prostate = settings: 10 µM unless noted
SK-MEL-5 melanoma = settings: 10 µM unless noted
UACC-62 melanoma = tested on: UACC-62 melanoma
LOX IMVI melanoma = settings: 10 µM unless noted
SK-MEL-28 melanoma = settings: 10 µM unless noted

Measured: growth

CCCCCCCCCCNC(=O)CI
inactive: HCT-15 colon 14% | SNB-19 CNS 89.2% | U251 CNS 14.3% | UACC-62 melanoma; 10 µM unless noted 59.4% | SK-MEL-28 melanoma 58.4%
active: HT29 colon -54.9% | SNB-75 CNS -30.7% | PC-3 prostate -39.8% | SK-MEL-5 melanoma 3.04% | LOX IMVI melanoma -73.2%

O=C1OC(c2ccccc2)=N/C1=C\c1ccccc1
inactive: HCT-15 colon 105% | HT29 colon 113% | SNB-75 CNS 83% | SNB-19 CNS 98.9% | U251 CNS 91% | PC-3 prostate 95.9% | SK-MEL-5 melanoma 97.7% | UACC-62 melanoma; 10 µM unless noted 101% | LOX IMVI melanoma 98.1% | SK-MEL-28 melanoma 108%

CCCCOc1ccc(Nc2cc(Cl)ccc2C(=O)O)cn1
inactive: HCT-15 colon 104% and 89.1% | HT29 colon 115% | SNB-75 CNS 98.7% and 115% | SNB-19 CNS 96.6% and 106% | U251 CNS 98.1% and 96.9% | PC-3 prostate 93.6% | SK-MEL-5 melanoma 99.4% and 102% | UACC-62 melanoma; 10 µM unless noted 97.9% and 98.1% | LOX IMVI melanoma 107% and 90.5% | SK-MEL-28 melanoma 122% and 113%

NC1CCC(C(=O)O)CC1 (stereo unspecified)
inactive: HCT-15 colon 106% and 98.9% | HT29 colon 101% and 102% | SNB-75 CNS 85.8% and 82% | SNB-19 CNS 105% and 110% | U251 CNS 103% and 106% | PC-3 prostate 93.3% and 86.9% | SK-MEL-5 melanoma 102% and 103% | UACC-62 melanoma; 10 µM unless noted 97.7% and 101% | LOX IMVI melanoma 107% and 96.2% | SK-MEL-28 melanoma 103% and 107%

CC(=O)Nc1ccc(S(N)(=O)=O)cc1
inactive: HCT-15 colon 107% and 93.5% | HT29 colon 106% and 96.8% | SNB-75 CNS 107% and 92.5% | SNB-19 CNS 98.3% and 107% | U251 CNS 93% and 96.2% | PC-3 prostate 81.2% and 99.1% | SK-MEL-5 melanoma 93.2% and 101% | UACC-62 melanoma; 10 µM unless noted 99.8% | LOX IMVI melanoma 98% and 92.1% | SK-MEL-28 melanoma 107% and 110%

CC(=O)NCC(=O)c1ccc([N+](=O)[O-])cc1
inactive: HCT-15 colon 111% | HT29 colon 107% | SNB-75 CNS 99.1% | SNB-19 CNS 103% | U251 CNS 102% | PC-3 prostate 98.4% | SK-MEL-5 melanoma 103% | UACC-62 melanoma; 10 µM unless noted 101% | LOX IMVI melanoma 95% | SK-MEL-28 melanoma 105%

CC1CCC2(C(=O)O)CCC3(C)C(=CCC4C5(C)CCC(O)C(C)(C)C5CCC43C)C2C1C (stereo unspecified)
inactive: HCT-15 colon 32.4% and 66.2% | HT29 colon 48.3% and 111% | SNB-75 CNS 32.2% and 95.6% | SNB-19 CNS 63.4% and 91.6% | U251 CNS 42.9% and 77.6% | PC-3 prostate 65.1% and 79.8% | SK-MEL-5 melanoma 24.7% and 96.2% | UACC-62 melanoma; 10 µM 88.6% and 81.2% | LOX IMVI melanoma 25.3% and 70.1% | SK-MEL-28 melanoma 35.9% and 78.7%
active: UACC-62 melanoma; 100 µM -65.9% and -92.3%

Cc1cc(-c2cc(C)c(O)c(C)c2)cc(C)c1O
inactive: HCT-15 colon 70.8% | HT29 colon 96.1% | SNB-75 CNS 65% | SNB-19 CNS 83.8% | U251 CNS 88.6% | PC-3 prostate 80.9% | SK-MEL-5 melanoma 73.9% | UACC-62 melanoma; 10 µM unless noted 62.8% | LOX IMVI melanoma 76.8% | SK-MEL-28 melanoma 88%

COc1ccc2cc1Oc1ccc(cc1)C[C@H]1c3cc(c(OC)cc3CCN1C)Oc1c(OC)c(OC)cc3c1[C@H](C2)N(C)CC3
inactive: SNB-19 CNS 57.7% | U251 CNS 24.2% | PC-3 prostate 28.8% | SK-MEL-5 melanoma 21.1% | UACC-62 melanoma; 10 µM 103% | UACC-62 melanoma; 100 µM 80.7% and 64.2%
active: HCT-15 colon 3.41% | HT29 colon -32.7% | SNB-75 CNS -7.64% | LOX IMVI melanoma -43.7%

c1ccc(-c2nc3ccccc3s2)cc1
inactive: HCT-15 colon 92.2% | HT29 colon 114% | SNB-75 CNS 91.7% | SNB-19 CNS 95.3% | U251 CNS 99.6% | PC-3 prostate 86.9% | SK-MEL-5 melanoma 89.8% | UACC-62 melanoma; 10 µM unless noted 75.7% | LOX IMVI melanoma 88.5% | SK-MEL-28 melanoma 104%

Nc1nc(N)c2[nH]cnc2n1
inactive: HCT-15 colon 107% | HT29 colon 101% | SNB-75 CNS 91.3% | SNB-19 CNS 96.1% | U251 CNS 111% | PC-3 prostate 79.3% | SK-MEL-5 melanoma 98.1% | UACC-62 melanoma; 10 µM unless noted 84.3% | LOX IMVI melanoma 83% | SK-MEL-28 melanoma 99.9%
